The panel holds about 83,000 compounds, 20% with a hit somewhere; the sample as a whole holds those more often.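 Testing used 96-well plates and a 48-hour single-concentration exposure. Example: -40 means 40% of the starting cells died.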 A number with no mark means an inactive call. Activity calls are given as the source filed them. Rule for the calls: active = growth percent below 10; inactive = the rest.
These compounds were tested on SF-539 CNS (assay: NCI-60 one-dose screen, 48 h (100 = growth as untreated, 0 = no growth, -100 = all killed)). Settings: 10 µM unless noted.

| SMILES | growth |
| --- | --- |
| CCN(CC)c1ccc(/C=C2\Oc3ccc(O)c(I)c3C2=O)cc1 | 58.3% |
| CC1(c2ccc(Cl)cc2)OC(=O)CC(=O)O1 | 102% |
| Cc1csc(NC(c2ccccc2)c2c(C)nc3ccccn23)n1 (stereo not drawn) | 101% |
| COc1cc(-c2nc(N=Nc3c(O)[nH]c4ccc(Br)cc34)[nH]c(=O)c2C#N)cc(OC)c1OC | 96% |
| O=C1/C(=C/c2ccc(Cl)cc2)CN(C(=O)CCN2CCC(=NO)CC2)C/C1=C\c1ccc(Cl)cc1 | -84.5% (active) |
| Cc1ccc(-c2cc3nc(C(Cl)Cl)nc(-c4ccccc4C)n3n2)cc1 | 86.5% |
| Nc1cccc(-c2nc3sccn3c2-c2ccnc(NCCNS(=O)(=O)c3ccc(C(F)(F)F)cc3)n2)c1 | 32% |
| FC(F)(F)c1cccc(-c2cn3c(ccc4ccccc43)n2)c1 | 99.5% |
| CCCCCCN1CSC(=S)N(CCCCCC)C1 | 102% |
| Oc1ccc2cc(Br)ccc2c1-c1c(O)ccc2cc(Br)ccc12 | 82% |
| C=C(C)[C@@H]1C[C@H](O)Cc2cc(F)ccc2N1 | 86.3% |
| NC1=NC(SCc2ccccc2CCl)c2ncn(Cc3ccccc3CCl)c2N1 (stereo not drawn) | 69.4% |
| COc1ccc(C(=O)c2cc(OC)c(OC)c(OC)c2OC)cc1O | 23.8% |
| CNc1ccc(Br)c2c1C(=O)c1ccccc1C2=O | 103% |
| Cc1cc(N/N=C/c2nc(-c3ccccc3)oc2C)c2cc(Br)ccc2n1 | 75.2% |
| CC(C)(C)n1cc(-c2ccnc(NCCCNS(=O)(=O)c3ccccc3)c2)c(-c2cccc(O)c2)n1 | 38.3% |
| O=C1Nc2ccc(Cl)cc2C12Nc1cc(Cl)ccc1S2 (stereo not drawn) | 87.9% |
| O=C1/C(=C/c2ccccc2)CN(C(=O)CCN2CCC(=NO)CC2)C/C1=C\c1ccccc1 | -30.5% (active) |
| O=[N+]([O-])c1cccc(-c2nc3sccn3c2-c2ccnc(NCCCNS(=O)(=O)c3ccc(Cl)cc3)n2)c1 | 84.9% |
| Cc1ccc(S(=O)(=O)Nc2c(Br)cc(Br)cc2C(N)=O)cc1 | 101% |

| SMILES | growth |
| --- | --- |
| CN(C[C@H]1Cc2c(cccc2N2CCN(Cc3ccccn3)CC2)CN1)[C@H]1CCCc2cccnc21 | 83% |
| CC(C)(C)OC(=O)NC(CSCc1ccccc1)C(=O)ON1C(=O)CCC1=O (stereo not drawn) | 99.5% |
| COc1ccc(-c2ccc(-c3ccc(C(=N)N)s3)s2)cc1Cl | 65.7% |
| O=[N+]([O-])c1ccc(C(c2ccccc2)c2ccccc2)cc1 | 104% |
| CCN(CC)c1ccc2[nH]c3c(C(N)=O)cc(=O)c(=O)c=3oc2c1 | -28.3% (active) |
| CCNc1nc(S(=O)(=O)CC)nc2ccccc12 | 88.3% |
| CCC(=O)Oc1ccc(/C(=C(/C)Cc2cccc(OC)c2)c2ccc(OCCN(C)C)cc2)cc1 | 90.3% |
| Nc1nc(-c2ccccc2)c(CCCOc2ccc(NC(=O)CBr)cc2)c(=O)[nH]1 | 93.1% |
| CN(C)CCOC(=O)Nc1ccccc1Cl | 110% |
| c1ccc(-c2nnc(-c3ccccn3)s2)nc1 | 99.8% |
| COc1ccc(-c2nc(N3CCCC3=O)sc2Br)cc1OC | 96.9% |
| C=C1CCC2C3(C)COC(c4c(OC)cccc4OC)OC3CCC2(C)C1C/C=C1/C(=O)OCC1O (stereo not drawn) | 66.7% |
| c1cc2[nH]ncc2cc1-c1nc2ccc3[nH]ncc3c2c2c1CCC2 | 45% |
| COc1ccc2c(c1)[nH]c(=O)c1c3cc(OC)ccc3cn21 | 7.14% (active) |
| NC(N)=Nc1nc2ccccc2o1 | 96.2% |
| Nc1ccc(C(=O)CSc2nc3ccccc3[nH]2)cc1 | 104% |
| CC(C)(C)n1cc(-c2ccnc(NCCCNS(=O)(=O)c3ccc(F)cc3)c2)c(-c2cccc(O)c2)n1 | 28.4% |
| COc1ccccc1CNCCCN1C(=O)c2ccc3c4c(ccc(c24)C1=O)C(=O)N(CCCNCCCCNCCCN)C3=O | -55.9% (active) |
| O=C(CCl)N(C1CCCCC1)C1CCCCC1 | 105% |

The compounds below were run on UACC-257 melanoma in the same assay as above. Settings: 10 µM unless noted.

| SMILES | growth |
| --- | --- |
| CCN(CC)c1ccc(/C=C2\Oc3ccc(O)c(I)c3C2=O)cc1 | 80.6% |
| CC1(c2ccc(Cl)cc2)OC(=O)CC(=O)O1 | 109% |
| Cc1csc(NC(c2ccccc2)c2c(C)nc3ccccn23)n1 (stereo not drawn) | 94.8% |
| COc1cc(-c2nc(N=Nc3c(O)[nH]c4ccc(Br)cc34)[nH]c(=O)c2C#N)cc(OC)c1OC | 91.9% |
| O=C1/C(=C/c2ccc(Cl)cc2)CN(C(=O)CCN2CCC(=NO)CC2)C/C1=C\c1ccc(Cl)cc1 | -76.7% (active) |
| Cc1ccc(-c2cc3nc(C(Cl)Cl)nc(-c4ccccc4C)n3n2)cc1 | 101% |
| Nc1cccc(-c2nc3sccn3c2-c2ccnc(NCCNS(=O)(=O)c3ccc(C(F)(F)F)cc3)n2)c1 | 65% |
| FC(F)(F)c1cccc(-c2cn3c(ccc4ccccc43)n2)c1 | 114% |
| CCCCCCN1CSC(=S)N(CCCCCC)C1 | 104% |
| Oc1ccc2cc(Br)ccc2c1-c1c(O)ccc2cc(Br)ccc12 | 82.6% |
| C=C(C)[C@@H]1C[C@H](O)Cc2cc(F)ccc2N1 | 93.3% |
| NC1=NC(SCc2ccccc2CCl)c2ncn(Cc3ccccc3CCl)c2N1 (stereo not drawn) | 42.5% |
| COc1ccc(C(=O)c2cc(OC)c(OC)c(OC)c2OC)cc1O | 79.9% |
| CNc1ccc(Br)c2c1C(=O)c1ccccc1C2=O | 121% |
| Cc1cc(N/N=C/c2nc(-c3ccccc3)oc2C)c2cc(Br)ccc2n1 | 102% |
| CC(C)(C)n1cc(-c2ccnc(NCCCNS(=O)(=O)c3ccccc3)c2)c(-c2cccc(O)c2)n1 | 47.2% |
| O=C1Nc2ccc(Cl)cc2C12Nc1cc(Cl)ccc1S2 (stereo not drawn) | 129% |
| O=C1/C(=C/c2ccccc2)CN(C(=O)CCN2CCC(=NO)CC2)C/C1=C\c1ccccc1 | 11.3% |
| O=[N+]([O-])c1cccc(-c2nc3sccn3c2-c2ccnc(NCCCNS(=O)(=O)c3ccc(Cl)cc3)n2)c1 | 47.7% |
| Cc1ccc(S(=O)(=O)Nc2c(Br)cc(Br)cc2C(N)=O)cc1 | 107% |

| SMILES | growth |
| --- | --- |
| CN(C[C@H]1Cc2c(cccc2N2CCN(Cc3ccccn3)CC2)CN1)[C@H]1CCCc2cccnc21 | 93.1% |
| CC(C)(C)OC(=O)NC(CSCc1ccccc1)C(=O)ON1C(=O)CCC1=O (stereo not drawn) | 99.8% |
| COc1ccc(-c2ccc(-c3ccc(C(=N)N)s3)s2)cc1Cl | 106% |
| O=[N+]([O-])c1ccc(C(c2ccccc2)c2ccccc2)cc1 | 96.9% |
| CCN(CC)c1ccc2[nH]c3c(C(N)=O)cc(=O)c(=O)c=3oc2c1 | -29.2% (active) |
| CCNc1nc(S(=O)(=O)CC)nc2ccccc12 | 85.5% |
| CCC(=O)Oc1ccc(/C(=C(/C)Cc2cccc(OC)c2)c2ccc(OCCN(C)C)cc2)cc1 | 118% |
| Nc1nc(-c2ccccc2)c(CCCOc2ccc(NC(=O)CBr)cc2)c(=O)[nH]1 | 86.9% |
| CN(C)CCOC(=O)Nc1ccccc1Cl | 121% |
| c1ccc(-c2nnc(-c3ccccn3)s2)nc1 | 96% |
| COc1ccc(-c2nc(N3CCCC3=O)sc2Br)cc1OC | 98.5% |
| C=C1CCC2C3(C)COC(c4c(OC)cccc4OC)OC3CCC2(C)C1C/C=C1/C(=O)OCC1O (stereo not drawn) | 59.6% |
| c1cc2[nH]ncc2cc1-c1nc2ccc3[nH]ncc3c2c2c1CCC2 | 65.8% |
| COc1ccc2c(c1)[nH]c(=O)c1c3cc(OC)ccc3cn21 | 72.5% |
| NC(N)=Nc1nc2ccccc2o1 | 121% |
| Nc1ccc(C(=O)CSc2nc3ccccc3[nH]2)cc1 | 107% |
| CC(C)(C)n1cc(-c2ccnc(NCCCNS(=O)(=O)c3ccc(F)cc3)c2)c(-c2cccc(O)c2)n1 | 50.1% |
| COc1ccccc1CNCCCN1C(=O)c2ccc3c4c(ccc(c24)C1=O)C(=O)N(CCCNCCCCNCCCN)C3=O | -91.1% (active) |
| O=C(CCl)N(C1CCCCC1)C1CCCCC1 | 105% |

From PubChem BioAssay (NCI)
